Assay [1] in a line: ATG_PPRE_CIS: Attagene CIS-FACTORIAL HepG2 Assay for human Peroxisome Proliferator-activated Response Element (PPRE) (AID 2282958; active means hit-call score of the fitted dose curve at least 0.9, where 1 is the maximum; inactive means score below 0.9). The conditions noted are these: HepG2 PPRE cis-element reporter, Attagene transcription factor profiling; actives raise or lower the signal. In a few lines: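 Endogenous PPRE-driven transcription is measured in HepG2 cells carrying transfected multi-reporter constructs. Reporter transcripts are quantified by RT-PCR, HpaI digestion and capillary electrophoresis 24 h after dosing. DMSO baseline, bidirectional fit.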

In assay [2] the target is Nuclear receptor subfamily 1 group I member 3 (Homo sapiens) (UniProt Q14994). Kind of assay: ATG_CAR_TRANS: Attagene TRANS-FACTORIAL HepG2 Assay for human Constitutive Androstane Receptor (CAR) (AID 2282969).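 Further: activators raise reporter mRNA above DMSO so AC50 marks induction.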 The conditions noted are these: HepG2 Attagene TRANS-FACTORIAL CAR reporter. In a few lines: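 Steps: transient transfection of HepG2 with multiple GAL4-UAS reporter units; 24 h compound incubation; RNA isolation, RT-PCR, 6-FAM primer extension, HpaI digest; capillary electrophoresis. Gain-of-signal relative to DMSO negative control.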

A short description of assay [3]: ATG_GAL4_TRANS: Attagene TRANS-FACTORIAL HepG2 Assay for GAL4 (Internal Marker) (AID 2282976). As to conditions: HepG2 Attagene TRANS GAL4 internal marker reporter. Summed up: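 First, HepG2 cells were transfected with reporter units under GAL4-UAS control. Next, they were treated with chemical for 24 h. Finally, RNA was reverse-transcribed, PCR-amplified, FAM-labelled and resolved by capillary electrophoresis, with induction scored against DMSO.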

Assay [4] concerns the target Glucocorticoid receptor (Homo sapiens) (UniProt P04150). In words: ATG_GR_TRANS: Attagene TRANS-FACTORIAL HepG2 Assay for human Glucocorticoid Receptor (GR) (AID 2282978).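 Further: activators score as hits since higher reporter transcript over DMSO is fitted.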 As to conditions: HepG2 Attagene TRANS GR reporter, mRNA transcription. In a few lines:
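Readout is reporter transcript from a chimeric GR-Gal4 acting on GAL4-UAS in transfected human HepG2 liver cells after 24 h exposure, quantified by RT-PCR and capillary electrophoresis. Activation fitted upward against DMSO.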

For assay [5], the target named is Bile acid receptor (Homo sapiens) (UniProt Q96RI1). Kind of assay: ATG_FXR_TRANS: Attagene TRANS-FACTORIAL HepG2 Assay for Farnesoid X Receptor (FXR) (AID 2282979).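 Further: hits raise reporter mRNA above DMSO so AC50 marks FXR activation.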 The conditions noted are these: HepG2 Attagene TRANS FXR-GAL4 reporter transcription. Summed up: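 Transient transfection of HepG2 with multiplexed GAL4-UAS reporter units; exogenous FXR-GAL4 chimera. Dose 24 h → TriZol RNA → oligo(dT) RT → PCR, 6-FAM primer extension, HpaI cut → CE. Gain vs DMSO.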

In assay [6] the target is Oxysterols receptor LXR-alpha (Homo sapiens) (UniProt Q13133). In words: ATG_LXRa_TRANS: Attagene TRANS-FACTORIAL HepG2 Assay for human Liver X Receptor alpha (LXRa) (AID 2282980). As to conditions: HepG2 Attagene TRANS reporter, LXRa transactivation. Summed up:
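Transfect HepG2 with GAL4-UAS multiplex reporter constructs (TRANS format, chimeric receptor-GAL4); treat 24 h; extract RNA, reverse-transcribe, PCR-amplify, FAM-label, HpaI-digest; resolve fragments by capillary electrophoresis. Upward response vs DMSO.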

For assay [7], the target named is Oxysterols receptor LXR-beta (Homo sapiens) (UniProt P55055). In words: ATG_LXRb_TRANS: Attagene TRANS-FACTORIAL HepG2 Assay for human Liver X Receptor beta (LXRb) (AID 2282981). As to conditions: HepG2 Attagene TRANS GAL4-LXRb reporter, mRNA. In a few lines: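 Measures induction of a Gal4-driven reporter transcript in HepG2 cells expressing an exogenous LXRb-Gal4 fusion. Cells are exposed to compound for 24 h before RNA isolation and RT-PCR with capillary electrophoresis detection.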

The target of assay [8] is human Peroxisome Proliferator-activated Receptor delta (PPARd), PPARD (gene 5467) (UniProt Q03181). Kind of assay: ATG_PPARd_TRANS: Attagene TRANS-FACTORIAL HepG2 Assay for human Peroxisome Proliferator-activated Receptor delta (PPARd) (AID 2283002). In a few lines: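 HepG2 cells transiently transfected with multiplexed GAL4-UAS reporter units and exogenous chimeric NR-Gal4 proteins; 24 h compound exposure. Reporter mRNA measured by RT-PCR, 6-FAM labelling, HpaI digestion and capillary electrophoresis; gain of signal versus DMSO.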

Assay [9] concerns the target Peroxisome proliferator-activated receptor gamma (Homo sapiens) (UniProt P37231). Kind of assay: ATG_PPARg_TRANS: Attagene TRANS-FACTORIAL HepG2 Assay for human Peroxisome Proliferator-activated Receptor-gamma (PPARg) (AID 2283007). Summed up:
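After 24 h of chemical exposure, transfected HepG2 cells carrying PPARγ-Gal4 chimera reporter constructs are lysed for RNA. Reporter transcripts are measured by RT-PCR and capillary electrophoresis with fluorescent labelling, and gain of signal is fitted versus DMSO.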

Assay [10] addresses Retinoic acid receptor RXR-alpha (Homo sapiens) (UniProt P19793). Kind of assay: ATG_RXRa_TRANS: Attagene TRANS-FACTORIAL HepG2 Assay for human Retinoid X Receptor alpha (RXRa) (AID 2283012). In a few lines: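 Measures exogenous chimeric NR-GAL4 activity in transfected HepG2 liver cells after 24 h of dosing. Induced reporter mRNA was detected by RT-PCR with capillary electrophoresis, and gain of signal was analysed against DMSO.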

In assay [11] the target is human Vitamin D Receptor (VDR), VDR (gene 7421) (UniProt P11473). In words: ATG_VDR_TRANS: Attagene TRANS-FACTORIAL HepG2 Assay for human Vitamin D Receptor (VDR) (AID 2283022). In a few lines: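 Steps: transfect HepG2 with GAL4-UAS-driven reporter constructs; dose compounds 24 h; isolate RNA, reverse-transcribe, PCR-amplify with 6-FAM-labelled primer extension and HpaI digestion; quantify fragments by capillary electrophoresis relative to DMSO.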

Assay [12] in a line: TOX21_p53_BLA_p4_viability: Viability Assessment in the Tox21 HCT-116 p53 Agonism Beta-lactamase Assay, Phase 4 (AID 2283597).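 Further: hits lower the luminescence signal meaning cytotoxicity.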 Summed up:
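Readout: ATP luminescence (CellTiter-Glo), measured 30 min after reagent addition at RT. The reagent followed a 2 h CCF4-AM incubation, and the cells had been exposed to compound for 16 h at 37C.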

Assay [13] can be described thus: ATG_M_19_TRANS: Attagene TRANS-FACTORIAL HepG2 Assay for M19 Transcription Factor (Internal Marker) (AID 2282974). The conditions noted are these: HepG2 Attagene TRANS-FACTORIAL M19 internal marker reporter. Summed up: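 Background-control readout: after 24 h chemical exposure of transfected HepG2 carrying GAL4-driven reporter units, RNA was reverse-transcribed, amplified, fluorescently labeled and sized by capillary electrophoresis; gain-of-signal fit against DMSO.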

The nature of assay [14]: ACEA_ER_AUC_viability: ACEA Biosciences xCELLigence Real-Time Cell Analysis on Estrogen Receptor Agonism for Viability (AID 2283782).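 Further: hit means loss of impedance signal meaning reduced cell growth or viability.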 Summed up:
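Continuous-exposure impedance cell analysis uses T-47D cells in charcoal-stripped serum, eight 1:4 dilutions topping at 100 uM final, biological duplicate. Area under the growth curve at 80 h is fitted against DMSO baseline.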

Assay [15] in a line: ATG_VDRE_CIS: Attagene CIS-FACTORIAL HepG2 Assay for human Vitamin D Receptor Element (VDRE) (AID 2282968; active means hit-call score of the fitted dose curve at least 0.9, where 1 is the maximum; inactive means score below 0.9). As to conditions: HepG2 VDRE cis-reporter transcription, actives raise or lower the signal. Summed up: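 Steps: transfect HepG2 with multiple reporter transcription units; dose chemicals 24 h; isolate RNA; RT-PCR; label with 6-FAM primer extension; HpaI digest; capillary electrophoresis. Curves fitted both directions against DMSO.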

Assay [16] concerns the target human Thyroid Receptor alpha (THRa1), THRA (gene 7067) (UniProt P10827). Kind of assay: ATG_THRa1_TRANS: Attagene TRANS-FACTORIAL HepG2 Assay for human Thyroid Receptor alpha (THRa1) (AID 2283014). In a few lines: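 Reporter transcript induction, read by capillary electrophoresis of 6-FAM-labelled RT-PCR products, reflects activity of a transfected THRa1-Gal4 fusion in HepG2 liver cells. Cells were dosed for 24 h; activity was fitted in the positive direction against DMSO.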

The target of assay [17] is human RAR-related Orphan Receptor beta (RORb), RORB (gene 6096) (UniProt Q92753). In words: ATG_RORb_TRANS: Attagene TRANS-FACTORIAL HepG2 Assay for human RAR-related Orphan Receptor beta (RORb) (AID 2283010). In a few lines:
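Transfect HepG2 with multiple GAL4-UAS reporter transcription units; dose chemicals for 24 h; isolate RNA, reverse-transcribe and PCR-amplify reporter sequences; label, digest and resolve fragments by capillary electrophoresis; fit increases relative to DMSO.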

Assay [18] can be described thus: ATG_M_06_TRANS: Attagene TRANS-FACTORIAL HepG2 Assay for M06 Transcription Factor (Internal Marker) (AID 2282983).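 Further: reporter transcript level by RT-PCR then capillary electrophoresis fluorescence.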 As to conditions: HepG2 Attagene TRANS M06 internal marker reporter. Summed up:
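Background control endpoint: reporter mRNA from transiently transfected HepG2 after 24 h dosing, detected by RT-PCR with capillary electrophoresis fluorescence. Analysed for gain versus DMSO.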

Assay [19] in a line: CCTE_Harrill_HTTr_Viability_MCF7: CCTE's 6-hour Cell Viability Assessment for the High-Throughput Transcriptomics (HTTr) Platform, in MCF-7 cells cultured in DMEM + 10% fetal bovine serum, Harrill Lab (AID 2284010; active means hit-call score of the fitted dose curve at least 0.9, where 1 is the maximum; inactive means score below 0.9). Summed up:
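Read-out is propidium iodide gain of signal by high-content imaging, reflecting membrane integrity loss. Measurements are taken 6 h after dosing, eight concentrations per chemical, with DMSO serving as baseline for bidirectional curve fitting.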

A short description of assay [20]: CCTE_Harrill_HTTr_Apoptosis_MCF7: CCTE's 6-hour Apoptosis Assessment for the High-Throughput Transcriptomics (HTTr) Platform, in MCF-7 cells cultured in DMEM + 10% fetal bovine serum, Harrill Lab (AID 2284011; active means hit-call score of the fitted dose curve at least 0.9, where 1 is the maximum; inactive means score below 0.9). In a few lines:
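MCF-7 (DMEM + 10% FBS), 384-well; 8-pt dilution series, 6 h chemical exposure; caspase-3/7 activation via CellEvent Caspase 3/7 Green, HCI; bidirectional fit vs DMSO.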

Inconclusive results are not listed. Activity calls are given as the source filed them. How the source made its calls, unless noted: active means hit-call score of the fitted dose curve at least 0.9, where 1 is the maximum; inconclusive means response in the unintended direction; inactive means score below 0.9.

Oxysterols receptor LXR-beta (Homo sapiens), sequence (P55055 whole entry, looked up, the tested form may be a part): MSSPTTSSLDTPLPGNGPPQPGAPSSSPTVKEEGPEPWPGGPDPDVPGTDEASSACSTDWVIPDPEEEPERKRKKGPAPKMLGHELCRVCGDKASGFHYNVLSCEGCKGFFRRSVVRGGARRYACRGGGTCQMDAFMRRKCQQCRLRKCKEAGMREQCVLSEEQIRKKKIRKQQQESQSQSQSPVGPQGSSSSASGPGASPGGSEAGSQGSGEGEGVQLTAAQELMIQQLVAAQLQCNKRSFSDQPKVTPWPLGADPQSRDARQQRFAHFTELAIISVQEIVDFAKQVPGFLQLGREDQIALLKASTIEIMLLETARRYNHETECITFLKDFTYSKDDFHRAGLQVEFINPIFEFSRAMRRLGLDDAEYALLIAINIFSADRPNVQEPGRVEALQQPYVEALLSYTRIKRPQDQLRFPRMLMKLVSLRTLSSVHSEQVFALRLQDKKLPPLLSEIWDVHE
Peroxisome proliferator-activated receptor gamma (Homo sapiens), sequence (P37231 whole entry, looked up, the tested form may be a part): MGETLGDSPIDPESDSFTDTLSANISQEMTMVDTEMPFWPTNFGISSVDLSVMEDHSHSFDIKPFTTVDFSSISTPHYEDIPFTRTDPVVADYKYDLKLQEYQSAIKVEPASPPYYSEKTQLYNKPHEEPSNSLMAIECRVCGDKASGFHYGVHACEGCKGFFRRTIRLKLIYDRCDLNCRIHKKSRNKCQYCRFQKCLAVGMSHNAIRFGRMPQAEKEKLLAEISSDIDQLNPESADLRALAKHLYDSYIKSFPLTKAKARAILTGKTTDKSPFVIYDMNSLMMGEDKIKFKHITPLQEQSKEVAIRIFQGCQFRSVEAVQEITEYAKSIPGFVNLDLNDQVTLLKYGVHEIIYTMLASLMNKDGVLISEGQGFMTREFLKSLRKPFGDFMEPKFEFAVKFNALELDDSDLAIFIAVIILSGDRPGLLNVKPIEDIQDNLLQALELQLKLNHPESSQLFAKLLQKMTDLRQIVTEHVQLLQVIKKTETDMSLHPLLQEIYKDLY
Retinoic acid receptor RXR-alpha (Homo sapiens), sequence (P19793 whole entry, looked up, the tested form may be a part): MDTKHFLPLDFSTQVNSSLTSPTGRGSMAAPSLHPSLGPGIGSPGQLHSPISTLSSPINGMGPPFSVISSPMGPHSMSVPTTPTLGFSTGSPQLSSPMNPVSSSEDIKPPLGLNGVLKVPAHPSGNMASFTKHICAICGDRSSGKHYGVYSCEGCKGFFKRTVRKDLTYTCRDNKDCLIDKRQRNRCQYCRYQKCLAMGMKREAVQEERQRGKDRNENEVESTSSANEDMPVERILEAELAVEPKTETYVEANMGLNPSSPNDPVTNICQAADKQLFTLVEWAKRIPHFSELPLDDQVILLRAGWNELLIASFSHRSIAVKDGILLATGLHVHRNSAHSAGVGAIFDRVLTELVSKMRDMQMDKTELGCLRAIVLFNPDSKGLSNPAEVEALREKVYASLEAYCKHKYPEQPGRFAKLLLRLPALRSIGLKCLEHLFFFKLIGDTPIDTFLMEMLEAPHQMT
Nuclear receptor subfamily 1 group I member 3 (Homo sapiens), sequence (Q14994 whole entry, looked up, the tested form may be a part): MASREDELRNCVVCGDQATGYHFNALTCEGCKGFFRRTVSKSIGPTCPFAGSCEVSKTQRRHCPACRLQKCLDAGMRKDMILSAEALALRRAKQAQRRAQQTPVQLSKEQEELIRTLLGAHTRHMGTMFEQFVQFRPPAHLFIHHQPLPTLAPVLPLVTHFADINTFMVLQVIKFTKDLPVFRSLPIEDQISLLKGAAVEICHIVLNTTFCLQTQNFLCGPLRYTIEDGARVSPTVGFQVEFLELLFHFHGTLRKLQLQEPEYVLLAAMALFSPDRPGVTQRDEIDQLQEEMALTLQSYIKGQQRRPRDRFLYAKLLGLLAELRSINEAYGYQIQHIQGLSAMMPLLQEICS
Oxysterols receptor LXR-alpha (Homo sapiens), sequence (Q13133 whole entry, looked up, the tested form may be a part): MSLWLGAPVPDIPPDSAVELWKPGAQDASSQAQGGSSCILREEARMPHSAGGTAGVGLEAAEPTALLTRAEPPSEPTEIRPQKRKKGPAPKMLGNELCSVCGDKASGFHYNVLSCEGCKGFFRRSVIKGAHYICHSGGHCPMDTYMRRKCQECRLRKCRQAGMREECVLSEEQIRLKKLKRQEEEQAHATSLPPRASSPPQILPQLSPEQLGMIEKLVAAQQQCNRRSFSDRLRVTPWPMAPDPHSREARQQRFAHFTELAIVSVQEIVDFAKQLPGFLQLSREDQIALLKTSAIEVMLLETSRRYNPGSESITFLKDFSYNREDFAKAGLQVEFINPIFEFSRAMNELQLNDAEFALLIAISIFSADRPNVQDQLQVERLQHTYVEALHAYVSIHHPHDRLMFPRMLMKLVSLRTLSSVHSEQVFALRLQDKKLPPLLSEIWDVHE
human Vitamin D Receptor (VDR), VDR (gene 7421), sequence (P11473 whole entry, looked up, the tested form may be a part): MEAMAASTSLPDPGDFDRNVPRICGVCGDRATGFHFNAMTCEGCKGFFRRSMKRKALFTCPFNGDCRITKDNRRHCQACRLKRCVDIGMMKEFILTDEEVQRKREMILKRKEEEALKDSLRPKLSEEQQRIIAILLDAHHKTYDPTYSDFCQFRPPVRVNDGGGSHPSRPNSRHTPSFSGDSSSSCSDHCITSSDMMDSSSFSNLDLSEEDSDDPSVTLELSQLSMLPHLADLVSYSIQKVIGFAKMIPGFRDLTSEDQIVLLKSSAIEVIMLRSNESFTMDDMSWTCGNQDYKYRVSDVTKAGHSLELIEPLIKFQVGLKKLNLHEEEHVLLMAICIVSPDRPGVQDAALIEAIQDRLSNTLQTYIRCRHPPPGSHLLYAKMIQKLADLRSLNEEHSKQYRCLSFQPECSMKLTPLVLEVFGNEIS
human Peroxisome Proliferator-activated Receptor delta (PPARd), PPARD (gene 5467), sequence (Q03181 whole entry, looked up, the tested form may be a part): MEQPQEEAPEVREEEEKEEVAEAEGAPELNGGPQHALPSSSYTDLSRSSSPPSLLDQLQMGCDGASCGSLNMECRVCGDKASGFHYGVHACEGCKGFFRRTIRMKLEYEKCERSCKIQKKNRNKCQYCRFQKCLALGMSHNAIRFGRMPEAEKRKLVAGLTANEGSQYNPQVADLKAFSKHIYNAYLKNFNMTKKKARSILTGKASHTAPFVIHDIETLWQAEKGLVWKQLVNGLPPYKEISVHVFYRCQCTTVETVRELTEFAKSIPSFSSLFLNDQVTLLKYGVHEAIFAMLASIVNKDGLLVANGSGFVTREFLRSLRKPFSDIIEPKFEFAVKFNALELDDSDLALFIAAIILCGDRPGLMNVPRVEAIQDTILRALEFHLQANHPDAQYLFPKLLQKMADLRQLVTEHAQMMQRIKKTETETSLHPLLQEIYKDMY
Glucocorticoid receptor (Homo sapiens), sequence (P04150 whole entry, looked up, the tested form may be a part): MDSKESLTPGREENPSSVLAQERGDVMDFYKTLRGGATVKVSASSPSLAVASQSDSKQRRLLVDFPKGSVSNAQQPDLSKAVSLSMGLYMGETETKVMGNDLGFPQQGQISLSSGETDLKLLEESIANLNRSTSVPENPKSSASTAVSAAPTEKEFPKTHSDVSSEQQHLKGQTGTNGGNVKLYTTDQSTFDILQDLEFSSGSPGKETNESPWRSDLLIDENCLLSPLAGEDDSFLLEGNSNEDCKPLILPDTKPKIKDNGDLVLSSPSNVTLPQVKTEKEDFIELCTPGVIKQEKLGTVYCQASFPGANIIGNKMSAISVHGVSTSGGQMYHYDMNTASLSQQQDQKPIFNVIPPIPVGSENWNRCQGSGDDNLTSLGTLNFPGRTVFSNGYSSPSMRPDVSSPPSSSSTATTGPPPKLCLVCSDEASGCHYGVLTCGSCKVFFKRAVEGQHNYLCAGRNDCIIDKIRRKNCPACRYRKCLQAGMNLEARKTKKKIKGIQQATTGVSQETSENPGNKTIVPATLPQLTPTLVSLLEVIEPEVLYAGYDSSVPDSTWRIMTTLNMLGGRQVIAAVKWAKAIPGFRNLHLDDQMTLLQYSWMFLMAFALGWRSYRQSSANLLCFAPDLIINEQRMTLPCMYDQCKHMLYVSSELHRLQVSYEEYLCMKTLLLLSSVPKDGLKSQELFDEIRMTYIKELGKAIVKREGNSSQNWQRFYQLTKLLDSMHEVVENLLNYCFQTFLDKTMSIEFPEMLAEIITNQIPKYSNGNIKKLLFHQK
human Thyroid Receptor alpha (THRa1), THRA (gene 7067), sequence (P10827 whole entry, looked up, the tested form may be a part): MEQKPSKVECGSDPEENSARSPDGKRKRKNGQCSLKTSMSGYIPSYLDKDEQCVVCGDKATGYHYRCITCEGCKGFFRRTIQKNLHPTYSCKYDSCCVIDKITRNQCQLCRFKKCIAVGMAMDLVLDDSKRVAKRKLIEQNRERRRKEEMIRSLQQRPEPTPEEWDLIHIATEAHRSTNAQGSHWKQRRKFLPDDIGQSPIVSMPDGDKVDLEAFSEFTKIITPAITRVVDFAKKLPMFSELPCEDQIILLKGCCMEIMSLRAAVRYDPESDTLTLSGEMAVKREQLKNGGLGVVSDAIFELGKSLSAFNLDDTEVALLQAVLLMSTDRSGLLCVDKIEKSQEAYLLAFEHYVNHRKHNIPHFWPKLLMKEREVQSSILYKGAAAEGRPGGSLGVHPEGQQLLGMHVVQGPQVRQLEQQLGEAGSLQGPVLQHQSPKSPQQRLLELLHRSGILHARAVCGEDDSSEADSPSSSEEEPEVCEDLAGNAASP
Bile acid receptor (Homo sapiens), sequence (Q96RI1 whole entry, looked up, the tested form may be a part): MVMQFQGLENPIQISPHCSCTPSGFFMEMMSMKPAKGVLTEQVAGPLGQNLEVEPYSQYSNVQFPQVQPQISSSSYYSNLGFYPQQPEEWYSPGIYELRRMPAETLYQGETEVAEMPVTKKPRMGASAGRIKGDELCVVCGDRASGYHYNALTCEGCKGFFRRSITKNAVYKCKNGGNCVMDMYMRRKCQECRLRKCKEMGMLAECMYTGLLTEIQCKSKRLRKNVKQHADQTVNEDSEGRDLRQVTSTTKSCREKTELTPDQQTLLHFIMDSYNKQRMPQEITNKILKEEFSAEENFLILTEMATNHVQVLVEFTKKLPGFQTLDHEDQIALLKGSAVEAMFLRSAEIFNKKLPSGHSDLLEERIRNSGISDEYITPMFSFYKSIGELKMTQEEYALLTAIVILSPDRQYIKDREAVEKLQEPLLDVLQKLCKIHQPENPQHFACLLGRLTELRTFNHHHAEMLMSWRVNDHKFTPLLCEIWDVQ

Usually AC50 stands for the concentration giving half of the maximal activity seen. As to `CCCCCCCCCCCCCCCCCC[N+](C)(C)C`, the AC50 was 6.2 µM (active) in [1]; 15.4 µM (active) in [3]; 11.8 µM (active) in assay [4]; 15.9 µM (active) in [5]; 32.7 µM (active) in assay [9]; 65.7 µM (active) in assay [12]. Further, the compound was classed as inactive in assay [2], in [6], in [7], in assay [8], in [10] and in assay [11].
Take `CC/C=C\CC1=C(C)CCC1=O`: the compound was classed as inactive in assay [2], in assay [13], in assay [6], in assay [7], in assay [10] and in assay [11]. Further, the half-maximal activity concentration (AC50) in assay [9] was 23.9 µM (active); in assay [14] it was 92.5 µM (active).
Consider `Oc1ccc(Oc2ccccc2)cc1`, for which the half-maximal activity concentration (AC50) is 48 µM (active) in assay [1], 38.4 µM (active) in [15] and 28 µM (active) in assay [9]. The outcome in assay [5], in assay [6], in assay [8], in assay [16], in [11] and in assay [12] was inactive.
On to `OCCc1ccccn1`, for which the outcome in assay [1], in [15], in assay [2], in [13], in assay [4] and in [6] was inactive. The result in assay [7], in assay [8], in assay [17], in [10] and in assay [11] was inactive.
Take `Nc1ccc(S(=O)(=O)Nc2cnc3ccccc3n2)cc1`: the call in [6], in assay [18], in assay [9], in assay [10], in assay [16] and in assay [11] was inactive. Moreover, the call in assay [14], in assay [19] and in assay [20] was inactive.
Regarding `CCCN[C@H]1CCc2nc(N)sc2C1`, the compound was called inactive in [15], in assay [13], in assay [6], in assay [7], in [11] and in assay [12].

(Values after PubChem BioAssay (EPA / NIEHS).)
